For 26 molecules, Potency results are on record in PubChem BioAssay (NCATS).

Experiment [1] concerns the target Cytochrome P450 2D6 (Homo sapiens) (UniProt P10635). Briefly: Cytochrome P450 family 2 subfamily D member 6 (CYP2D6) small molecule antagonists: luciferase biochemical (cell-free) qHTS assay (AID 1645840). In outline:
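P450-Glo CYP2D6 system: proluciferin substrate converted by enzyme to luciferin, read by luminescence proportional to activity. Enzyme-substrate mix with compound 10 min at room temperature, then NADPH regeneration 1 h before detection reagent.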
For orientation: In qHTS, concentration-response curves come from the screen itself.

In experiment [2] the target is Cytochrome P450 2C9 (Homo sapiens) (UniProt P11712). Briefly: Cytochrome P450 family 2 subfamily C member 9 (CYP2C9) small molecule antagonists: luciferase biochemical (cell-free) qHTS assay (AID 1645842). A digest of the protocol: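 P450-Glo CYP2C9 system: proluciferin substrate with enzyme in mix containing 0.4% BSA, 10 min at room temperature, then NADPH regeneration solution added and incubated 1 h at 37C. Detection reagent stopped reaction; luminescence read after 20 min as RLU.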
Sequence of Cytochrome P450 2C9 (Homo sapiens) (P11712 whole entry, looked up): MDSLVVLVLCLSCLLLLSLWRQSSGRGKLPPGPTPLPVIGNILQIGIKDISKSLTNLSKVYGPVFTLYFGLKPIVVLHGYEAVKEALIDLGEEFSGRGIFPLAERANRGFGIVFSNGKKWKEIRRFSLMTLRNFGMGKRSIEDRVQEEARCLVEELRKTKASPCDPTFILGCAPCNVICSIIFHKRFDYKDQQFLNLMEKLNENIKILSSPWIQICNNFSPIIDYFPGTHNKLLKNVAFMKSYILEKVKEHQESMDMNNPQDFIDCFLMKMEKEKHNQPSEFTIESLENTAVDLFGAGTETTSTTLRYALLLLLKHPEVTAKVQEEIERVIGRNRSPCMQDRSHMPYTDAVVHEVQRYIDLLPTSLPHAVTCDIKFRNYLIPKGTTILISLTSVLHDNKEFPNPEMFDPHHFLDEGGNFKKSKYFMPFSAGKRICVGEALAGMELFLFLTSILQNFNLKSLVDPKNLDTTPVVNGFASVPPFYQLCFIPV

Inconclusive results are not listed. Active and inactive are the calls of the source. The call rests on the fitted dose curve; in most records, active means well fitted curve in the direction sought with a large enough effect in the repeat runs; inconclusive means weak or mixed curves; inactive means no such curve, though single readings can be large; an effect the other way counts as inactive or inconclusive.
Further: nearly all actives have a fitted effect of over 55% in size.
Potency means the concentration at half of the fitted maximal effect.

Sequence of Cytochrome P450 2D6 (Homo sapiens) (P10635 whole entry, looked up): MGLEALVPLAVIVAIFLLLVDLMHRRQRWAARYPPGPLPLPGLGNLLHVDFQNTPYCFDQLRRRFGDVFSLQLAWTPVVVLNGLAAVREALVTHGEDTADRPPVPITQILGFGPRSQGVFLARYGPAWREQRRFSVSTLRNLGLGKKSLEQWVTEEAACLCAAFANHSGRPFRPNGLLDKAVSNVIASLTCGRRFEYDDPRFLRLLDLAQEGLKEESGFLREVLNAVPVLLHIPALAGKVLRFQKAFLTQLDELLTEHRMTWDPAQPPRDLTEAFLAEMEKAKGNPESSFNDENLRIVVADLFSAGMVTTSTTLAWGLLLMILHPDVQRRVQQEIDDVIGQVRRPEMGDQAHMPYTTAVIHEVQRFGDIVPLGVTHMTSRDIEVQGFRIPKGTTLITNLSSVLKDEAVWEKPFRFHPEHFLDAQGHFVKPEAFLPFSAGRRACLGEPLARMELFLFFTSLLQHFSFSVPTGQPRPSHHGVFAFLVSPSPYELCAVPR

Consider `COc1ccc(CNC(=O)C(=O)Nc2c3c(nn2-c2ccccc2)CSC3)cc1`, for which, in experiment [1], the Potency result was “inactive”. Further, the Potency in experiment [2] is 3.38 µM (active).

With `Cc1cc(Cl)ccc1NC(=O)CCCn1nc(C)c2c(C)n(-c3ccccc3)nc2c1=O`, in experiment [1], the Potency entry was “inactive”. Besides, the Potency in experiment [2] was 13.5 µM (active).

Consider `Cc1ccc(C)c(N2CCN(C(=O)C3CCN(S(=O)(=O)c4ccc5[nH]c(=O)oc5c4)CC3)CC2)c1`, for which, in experiment [1], the Potency result is “inactive”. Also, in experiment [2], the Potency was 2.13 µM (active).

Turning to `CC1=C(C(=O)Nc2ccc(CN)cc2)C(c2ccccc2Cl)N=C(Nc2nc3ccccc3o2)N1` (configuration not stated), the Potency in experiment [1] was 15.1 µM (active); in experiment [2], 10.7 µM (active).

On to `CC1(C#N)CCN(c2c(C(=O)N3CCN(C(=O)C4CC4)CC3)cnc3ccc(Cl)cc23)CC1`, for which the Potency entry in experiment [1] was “inactive”. The Potency in experiment [2] was 16.9 µM (active).

For `COc1ccc(-n2nc3c(N4CCCC(C(=O)NCCc5ccccc5C)C4)nnc(C)c3c2C)cc1` (configuration not stated), the Potency in experiment [1] is 2.68 µM (active); in experiment [2] it was 0.674 µM (active).

Turning to `O=C(O)C1CSC(C(=O)O)N1` (configuration not stated), the Potency result in experiment [1] and in experiment [2] was “inactive” in each case.

Consider `CCOc1ccc(C(NC(=O)c2cc(OC)c(OC)c(OC)c2)c2cc(Cl)c3cccnc3c2O)cc1` (configuration not stated), for which the Potency entry in experiment [1] was “inactive”. Also, the Potency in experiment [2] was 30.1 µM (active).

For the molecule `COc1ccccc1Nc1nc(-c2ccccc2F)nc2ccccc12`, the Potency result in experiment [1] is “inactive”. Also, the Potency in experiment [2] is 12 µM (active).

Regarding `O=C(Cn1c(=O)n(-c2ccc(Cl)cc2)c(=O)c2oc3ccccc3c21)Nc1ccccc1`, the Potency is 0.849 µM (active) in experiment [1] and 4.77 µM (active) in experiment [2].

On to `CCOC(=O)c1ccc(N2C(=O)c3n[nH]c(-c4ccco4)c3C2c2ccc(C)cc2)cc1` (configuration not stated), for which the Potency entry in experiment [1] was “inactive”. Moreover, the Potency in experiment [2] was 2.39 µM (active).

Take `COCCn1c(SCC(=O)Nc2ccc(F)c(Cl)c2)nc2c(oc3ccccc32)c1=O`: the figures for the Potency in experiment [1] and in experiment [2] were 2.39 µM (active) and 0.952 µM (active), respectively.

Turning to `COc1cccc(NC(=O)Cn2c(=O)n(CC(=O)NCc3ccc(C)cc3)c(=O)c3sccc32)c1`, the results for the Potency in experiment [1] and in experiment [2] were 0.107 µM (active) and 6.01 µM (active), respectively.

Regarding `Cc1cccc(NC(=O)CSc2nc3ccccc3c3nc(CCn4cncc4C)nn23)c1`, the Potency in experiment [1] is 3.01 µM (active); in experiment [2] it was 1.51 µM (active).

As to `Cc1ccc(-n2c(SCc3cccc(F)c3)nc3[nH]ncc3c2=O)cc1C`, the Potency in experiment [1] was 8.49 µM (active); in experiment [2], 1.51 µM (active).

`Cc1cccc(Cn2c(SCc3ccc(C(=O)N4CCC(C)CC4)cc3)nc3ccncc32)c1`: the Potency in experiment [1] and in experiment [2] was 4.77 µM (active) throughout.

For the molecule `CCOC(=O)C1=C(O)c2ccccc2S(=O)(=O)N1C`, the Potency result in experiment [1] and in experiment [2] was “inactive” throughout.

Turning to `COCCCNC(=O)C(=O)Nc1c2c(nn1-c1cccc(Cl)c1)CSC2`, the Potency result in experiment [1] is “inactive”. Also, the Potency in experiment [2] was 8.49 µM (active).

Take `COc1ccc(NC(=O)Cn2ccn(-c3ccc(C)c(C)c3)c(=O)c2=O)cc1Cl`: the Potency entry in experiment [1] and in experiment [2] was “inactive” in each case.

Take `COc1ccc(C(Nc2ccccn2)c2ccc3ccc(C)nc3c2O)cc1C` (configuration not stated): the Potency was 21.3 µM (active) in experiment [1] and 2.68 µM (active) in experiment [2].

`CCOC(=O)c1ccc(Nc2nc3nonc3nc2Nc2cccc(C)c2C)cc1`: the Potency in experiment [1] is 10.7 µM (active). In experiment [2], the Potency entry was “inactive”.

Take `CCOc1ccc(CCNC(=O)C2CCCN(c3nnc(C)c4c(C)n(-c5ccccc5)nc34)C2)cc1` (configuration not stated): the Potency in experiment [1] is 4.77 µM (active); in experiment [2], 3.01 µM (active).

`COC(=O)Cc1ccc(NC(=O)C2=C(C)NC(Nc3nc4ccccc4o3)=NC2c2ccccc2Cl)cc1` (configuration not stated): in experiment [1], the Potency entry is “inactive”. Besides, in experiment [2], the Potency was 0.756 µM (active).

Take `Cc1ccc(Cn2c(SCc3ccc(C(=O)N4CCCCCC4)cc3)nc3ccncc32)cc1`: the Potency in experiment [1] was 7.56 µM (active). For the same molecule, the Potency entry in experiment [2] was “inactive”.

For `Cc1ccnc(NC(c2cccc(O)c2)c2ccc3ccc(C)nc3c2O)c1` (configuration not stated), the Potency was 13.5 µM (active) in experiment [1] and 9.52 µM (active) in experiment [2].

With `Cc1nc2c3ccccc3nc(NNC(=O)CCC(=O)N3CCN(c4ccc(F)cc4)CC3)n2n1`, in experiment [1], the Potency entry was “inactive”. Moreover, the Potency in experiment [2] was 3.79 µM (active).
